# Screening data deposited in PubChem by National Center for Advancing Translational Sciences (NCATS).
# Luciferase inh = Firefly luciferase inhibition profiling of diverse chemical library using quantitative high-throughput screening. purified P. pyralis luciferase, luminescence, biochemical. 76,000 tested, 2.5% active. Potency, µM (titrated, usually from 115 µM), hits mostly inhibitors. Luciferin 4-monooxygenase (Photinus pyralis), P08659; note: nearly all actives have a fitted effect of over 65% in size
#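 Luminescence read by CCD imaging after purified firefly luciferase (10nM final) was added to substrate buffer holding 10uM D-luciferin and 10uM ATP, pH 7.5, pre-dosed with compound.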
# HEK293 tox = Cytotoxic Profiling in HEK 293 Cell Line of Diverse Libraries Using Quantitative High-Throughput Screening; HEK 293 viability, ATP luminescence (CellTiter-Glo), 48-72 h; Potency, µM (doses to about 115 µM), for the others: at the highest dose activity change, negative = cytotoxicity, actives largely listed as inhibitors; 94,000 tested, 6.6% active; AID 1345083, 2018; note: nearly all actives have a fitted effect of over 60% in size
#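 ATP-coupled CellTiter-Glo luminescence served as viability read-out, recorded 10 min after reagent addition at room temperature. HEK 293 cells, 250 cells/well, had been incubated with pintool-transferred compound for 48 or 72 hr at 37 degree Celsius.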
# 3T3 cytotox = Cytotoxic Profiling in NIH 3T3 Cell Line of Diverse Libraries Using Quantitative High-Throughput Screening; NIH 3T3 viability, CellTiter-Glo ATP luminescence, 48-72 h; Potency, µM (titrated, usually from 96.7 µM), for inactives: top-dose activity change, negative = cytotoxicity, most hits filed as inhibitors; 94,000 tested, 4.3% active; AID 1345082, 2018; note: nearly all actives have a fitted effect of over 55% in size
#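 Mouse fibroblast NIH 3T3 cells, 400 per well, received compound via pintool and were incubated for 48 or 72 hr prior to CellTiter-Glo ATP luminescence measurement.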
# NPR1 antag = Natriuretic polypeptide receptor (hNpr1) antagonism - Primary qHTS. Atrial natriuretic peptide receptor 1 (Homo sapiens), P16066. HEK293 hNpr1 GloSensor cGMP, ANP-stimulated luminescence. Potency, µM (doses to about 46.3 µM), without a hit: at the highest dose activity change, negative = inhibition, actives largely listed as inhibitors. 76,000 tested, 1.6% active. AID 1347048, 2019; calls by dose curve; note: nearly all actives have a fitted effect of over 60% in size
# Target sequence (P16066 whole entry, looked up): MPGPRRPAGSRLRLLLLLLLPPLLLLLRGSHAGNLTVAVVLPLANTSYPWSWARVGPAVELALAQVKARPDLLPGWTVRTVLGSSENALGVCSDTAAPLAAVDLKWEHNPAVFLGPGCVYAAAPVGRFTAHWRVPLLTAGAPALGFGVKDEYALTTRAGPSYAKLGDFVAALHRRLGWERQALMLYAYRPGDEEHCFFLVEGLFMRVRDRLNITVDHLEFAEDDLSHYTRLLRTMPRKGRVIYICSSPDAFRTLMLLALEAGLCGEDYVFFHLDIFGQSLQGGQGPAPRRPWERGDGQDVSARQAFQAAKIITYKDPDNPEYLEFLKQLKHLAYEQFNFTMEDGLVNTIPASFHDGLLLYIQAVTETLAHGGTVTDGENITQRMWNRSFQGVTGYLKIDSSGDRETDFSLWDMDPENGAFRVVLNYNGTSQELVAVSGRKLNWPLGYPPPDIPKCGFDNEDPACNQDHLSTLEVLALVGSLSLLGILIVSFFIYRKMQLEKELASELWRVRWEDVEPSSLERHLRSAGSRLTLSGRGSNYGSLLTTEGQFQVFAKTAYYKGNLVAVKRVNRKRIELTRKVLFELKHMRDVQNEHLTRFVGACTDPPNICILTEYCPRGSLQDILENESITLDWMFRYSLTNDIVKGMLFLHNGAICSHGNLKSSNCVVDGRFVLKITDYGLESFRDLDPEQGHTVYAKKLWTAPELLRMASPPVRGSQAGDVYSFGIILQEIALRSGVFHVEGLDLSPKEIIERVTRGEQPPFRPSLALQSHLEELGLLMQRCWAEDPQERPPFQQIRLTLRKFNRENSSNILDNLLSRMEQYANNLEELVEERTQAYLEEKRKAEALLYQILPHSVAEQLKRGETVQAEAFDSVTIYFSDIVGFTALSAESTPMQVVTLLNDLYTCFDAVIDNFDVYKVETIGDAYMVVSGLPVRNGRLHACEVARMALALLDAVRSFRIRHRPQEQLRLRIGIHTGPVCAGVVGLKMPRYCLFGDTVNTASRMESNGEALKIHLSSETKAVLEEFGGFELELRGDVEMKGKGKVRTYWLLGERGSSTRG
#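 HEK293 cells stably expressing human Npr1 and cGMP GloSensor pGS-40F, loaded 2 h with 2% GloSensor reagent, given compound 30 min at room temperature. Luminescence read before and 20 min after 0.1 nM hNppA.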
# GPT2 inh = Primary qHTS assay for inhibitors of Glutamate pyruvate transaminase 2 (GPT2); Alanine aminotransferase 2 (Homo sapiens), Q8TD30; Recombinant GPT2, coupled pyruvate oxidase/HRP Amplex Red fluorescence; Potency, µM (titrated, usually from 57.7 µM), inactives show top-dose activity change, negative = inhibition, most hits filed as inhibitors; 100,000 tested, 0.25% active; note: nearly all actives have a fitted effect of over 60% in size
#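 Inhibition is scored from Amplex Red fluorescence generated when pyruvate oxidase and HRP act on pyruvate released by GPT2. Reactions contain 10ng/uL enzyme, 250uM a-KG and 2mM L-alanine and run 30 min at room temperature.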
# Starred values were filed as active, the others as inactive; i = inactive; ? = inconclusive; · = no result given; [ ] = dose if it differs, or a comment. Sampled rows, rich in hits. Any-hit rate of the full collection: about 10%. Unless noted, calls come from the whole dose curve; as a rule, active = well fitted curve in the direction sought with a large enough effect; inconclusive = small, poorly fitted or top-dose-only effect, or another doubt; inactive = no such curve, though single readings can be large; an effect the other way counts as inactive or inconclusive. % is set by controls: 0 for no effect and ±100 for the full control effect; potency is the fitted concentration of half-maximal effect.
SMILES,Luciferase inh,HEK293 tox,3T3 cytotox,NPR1 antag,GPT2 inh
Cc1cccc(NC(=O)Nc2ccc(C)n(CC(=O)N(C)C)c2=O)c1,?,8%,i,3%,1%
CCNc1cc(N2CCC(CCC(=O)N3CCOCC3)CC2)ncn1,i,?,?,-2%,i
CNC(=O)c1cc(C2CC2)nc2onc(C3CCCN3C(=O)NC(C)(C)c3ccccc3)c12 (configuration not stated),·,i,2%,·,·
CN(C)Cc1ccc(-c2cc3c(ccn3Cc3cccnc3)c(C3=CCOCC3)n2)cc1,i,56µM*,25µM*,-9%[70.6 µM],1%[88.5 µM]
CC(C)CCN1CCOc2cc(C(=O)Nc3ccc(F)cc3)ccc2C1,i,?,?,?,-27%[88.5 µM]
COc1cccc(-c2ccc3ncn(-c4ccc(F)cc4F)c(=O)c3n2)c1,?,?,50µM*,6%[70.6 µM],-12%[88.5 µM]
CN(C)c1cccc(C(=O)Nc2ncc(-c3cccc(F)c3)c3c2OCC3)c1,i,?,?,-12%[70.6 µM],5%[88.5 µM]
COc1ccc(-c2[nH]nc3ncc(-c4ccccc4OC)nc23)c(C)c1,i,89µM*,?,-8%[70.6 µM],i
Cc1ccc(-c2cc3c(=O)n(CCNC(=O)C4CCCCC4)ccn3n2)cc1C,0.63µM*,-1%,0%,-5%,i
CCOC(=O)c1ccccc1NC(=O)CN1C(=O)NC(c2ccc(C)cc2)C2=C1COC2=O (configuration not stated),i,32µM*,?,-11%,-1%
CCCC1CN(Cc2ccccc2)[S+](=O)([O-])c2cccnc2O1 (configuration not stated),·,?,?,·,0%[27.3 µM]
CCc1nc(CN2CCOc3c(O)cc(-c4nc(C)cnc4C)cc3C2)no1,i,4%,i,1%,i
CC(C)NC(=O)c1ccc2nc(-c3ccccn3)oc2c1,·,45µM*,?,·,i
Cc1cccc(-c2nc(Cn3c(-c4ccccc4)nc(C)c(CCO)c3=O)c(C)o2)c1,i,79µM*,?,-26%,i
CCOC(=O)[C@H]1[C@@H](O)C(=O)N(C(C)C)C12CCN(C(=O)c1csc(-c3cccs3)n1)CC2,·,2%,?,·,·
COc1ccc(CCNC(=O)c2cc(-c3ccccc3F)nc3c2cnn3C)cc1,·,35µM*,?,·,·
O=C(c1nc(-c2ccc(Cl)cc2Cl)c2ccccn12)N1CCCC1,·,?,?,·,-8%
COc1ccccc1CC(=O)N1CCN(c2cc(-c3cccs3)[nH]n2)CC1,i,40µM*,?,?,3%
COc1cccc(-c2cc3c(ccn3CC3CCN(C)CC3)c(N3CCOCC3)n2)c1,i,63µM*,25µM*,0%[70.6 µM],-26%[88.5 µM]
COC(=O)c1ccc2nc(C[C@@H]3C[C@@H](C(C)C)[C@H](CNC(=O)c4ccccc4)C=C3C)[nH]c2c1,i,?,?,-18%,-12%
O=C(NCCc1ccc(Cl)cc1)c1nc2cccnc2n(Cc2ccccc2)c1=O,·,89µM*,?,·,i
Cc1nc(CN2C(=O)OC3(CCN(C(=O)c4cccc(C#N)c4)CC3)C2(C)c2ccccc2)cs1 (configuration not stated),i,-2%,?,2%,-5%
CCN(CCNC(=O)C1CCCCC(=O)N1)Cc1ccccc1 (configuration not stated),·,i,0%,·,4%
COc1ccc(NC(=O)C2(C)CCCc3cnc(Nc4ccccc4)nc32)cn1 (configuration not stated),i,89µM*,79µM*,-21%[70.6 µM],-12%[88.5 µM]
CC(=O)NC1(C)CCN(Cc2ccc(-c3ccc(Oc4ccccc4)cc3)cc2)C1 (configuration not stated),22µM*,?,13µM*,18µM*,-12%[88.5 µM]
SMILES,Luciferase inh,HEK293 tox,3T3 cytotox,NPR1 antag,GPT2 inh
O=C1CN(C(=O)c2cccc(C(F)(F)F)c2)CC(O)CN1Cc1ccc(Cl)cc1 (configuration not stated),·,?,-23%,·,·
CCN1CCC2(CC1)Cc1ccccc1CN(S(=O)(=O)c1ccccc1)C2,·,-24%,32µM*,·,0%
Cc1cc(C)n(Cc2ccc(C(=O)NCC3CCCCC(=O)N3)o2)n1 (configuration not stated),·,-9%,-20%,·,i
COc1cccc(Nc2ncc3c(n2)C(C)(C(=O)Nc2ccc(OC)nc2)CC3)c1 (configuration not stated),i,89µM*,?,4%[70.6 µM],-7%[88.5 µM]
O=c1c2nc(-c3ccoc3)ccc2ncn1-c1ccc(F)cc1F,i,?,?,-13%[70.6 µM],-28%[88.5 µM]
COc1ccccc1CNC[C@H]1Cn2cc(-c3ccccc3OC)nc2CO1,i,112µM*,79µM*,-1%[70.6 µM],1%[88.5 µM]
Cc1cccc(-c2nc3ccc(C(=O)NCC(C)C)cc3o2)n1,·,?,?,·,i
CCc1nc2c(c(-c3ccc(Cl)cc3)n1)CCN([S+](=O)([O-])c1ccccc1)CC2,i,35µM*,?,-16%,i
Cn1ccc(NC(=O)c2ccc3c(c2)NC(C)(COc2ccccc2)CO3)n1 (configuration not stated),?,100µM*,?,?,-22%[88.5 µM]
COc1cccc(NC(=O)[C@@H]2OCC(=O)N(C3CC3)[C@H]2c2ccccc2)c1,·,-6%,-16%,·,i
COc1cccc(-c2cccc(C(=O)N3CCN(C(=O)c4ccc(C(F)(F)F)cc4)CC3)c2)c1,·,?,?,·,3%
CC(C)c1ccccc1NC(=O)Cn1ccn2nc3c(c2c1=O)CCCCC3,i,40µM*,?,-3%,4%
Cc1cccc2c1O[C@H]1[C@H](CO)CN([S+](=O)([O-])Cc3ccccc3)[C@@H]21,·,79µM*,?,·,·
CC(C)(C)c1ccc(C(=O)Nc2nc3c(s2)C[C@@H]2[C@](C)(CO)[C@H](O)CC[C@@]2(C)[C@@H]3CC(=O)NCc2ccco2)cc1,?,?,?,-6%,-6%
COc1cccc(NC(=O)Cn2c(C)ccc(NC(=O)Nc3ccc(C)cc3)c2=O)c1,1µM*,79µM*,?,?,-7%
O=C(NCc1cccnc1)c1cn2cc(-c3ccccc3)sc2n1,·,50µM*,?,·,2%[88.5 µM]
